# Source: PubChem (National Center for Advancing Translational Sciences (NCATS))
# In the library only some 12% were active in any assay of this set; here they are far more common.
# L3MBTL1 block: blocks human L3MBTL1 | AID 485360 | Potency, µM (doses to about 57.1 µM), inactives show top-dose activity, negative = inhibition, most hits filed as inhibitors | Q9Y468 | AlphaScreen L3MBTL1–H3K9me1 peptide binding | 230,000 tested, 0.66% active; note: % is set by controls: 0 for no effect and ±100 for the full control effect; nearly all actives have a fitted effect of over 60% in size
#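 L3MBTL1 50 nM + b-AHA-H3(1-15)K9me1 75 nM, 30 min RT; compound added, 30 min RT; streptavidin donor/Ni-chelate acceptor beads 10 ug/mL each final, 30 min RT dark; AlphaScreen read.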
# BAZ2B inh: blocks human BAZ2B; 360,000 tested, 4.4% active; AlphaScreen BAZ2B-H3K14Ac peptide displacement; Potency, µM (titrated, usually from 114 µM), for the others: at the top dose activity change, negative = inhibition, hits mostly inhibitors; AID 504333; note: % is set by controls: 0 for no effect and ±100 for the full control effect; nearly all actives have a fitted effect of over 60% in size
#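 AlphaScreen displacement of biotin-H3(5-23)K14Ac peptide (50 nM final) from BAZ2B (50 nM final) in PBS pH 7.4, 0.01% Tween-20; complex preformed 30 min RT, then compounds (top 110 uM) 30 min RT, beads 20 min dark.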
# HP1b chromo inh: HP1-beta chromodomain-methylated histone interaction inhibition; AlphaScreen HP1-beta / biotin-H3K9me3 peptide binding; Potency, µM (top dose mostly 114 µM), for the others: top-dose activity change, negative = inhibition, actives largely listed as inhibitors; 390,000 tested, 0.56% active; AID 540317; note: nearly all actives have a fitted effect of over 70% in size
#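 AlphaScreen: HP1-beta (50 nM) preformed 30 min with biotin-H3(1-18)K9me3 peptide (50 nM) in PBS pH 7.4, 0.01% Tween-20. Compound added for 30 min at RT, then streptavidin donor/nickel chelate acceptor beads (10 ug/mL) for 30 min.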
# JMJD2A Tudor: JMJD2A Tudor domain (human) inhibition; O75164; AlphaScreen JMJD2A-Tudor / H3K4me3 peptide binding; Potency, µM (series often up to 114 µM), inactives show top-dose activity change, negative = inhibition, hits mostly inhibitors; 390,000 tested, 4.4% active; note: % is set by controls: 0 for no effect and ±100 for the full control effect; nearly all actives have a fitted effect of over 50% in size
# G9a inh: G9a (human) methyltransferase inhibition | G9a H3K9 monomethylation, AlphaScreen, 2 h | 350,000 tested, 8.8% active | Potency, µM (doses to about 102 µM), without a hit: at the highest dose activity, negative = inhibition, actives largely listed as inhibitors | Q96KQ7 | AID 504332; note: % is set by controls: 0 for no effect and ±100 for the full control effect; nearly all actives have a fitted effect of over 75% in size
#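 G9a (20 nM) preincubated 15 min RT with compounds, then 500 nM biotinylated H3K9 peptide and 20 uM SAM added; 2 h RT reaction. Monomethyl-H3K9 product detected by AlphaScreen with anti-H3K9me1 antibody, streptavidin donor and anti-rabbit IgG acceptor beads.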
# Sfp PPTase inh: blocks B. subtilis Sfp PPTase activity; Q9F4F7; Biochemical Sfp PPTase activity, qHTS; Potency, µM, for the others: largest response in the series, negative = inhibition, most hits filed as inhibitors; 310,000 tested, 3.5% active; AID 1490;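 note: the enzyme is Sfp with the accession as filed and its product quenches rhodamine fluorescence; 0% = enzyme reaction without inhibitor and -100% = no enzyme wells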
#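 Compounds were incubated with enzyme (final 15 nM) for 15 min at room temperature before substrate addition started the reaction. Fluorescence at 525 nm excitation, 598 nm emission was recorded immediately and after 30 minutes.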
# The depositor's hits bear a star; ? = inconclusive; · = no result shown; [ ] = remark or other dose. Calls come from the whole dose curve; as a rule, active = well fitted curve in the direction sought with a large enough effect; inconclusive = small, poorly fitted or top-dose-only effect, or another doubt; inactive = no such curve, though single readings can be large; an effect the other way counts as inactive or inconclusive. Potency is the fitted concentration of half-maximal effect.
SMILES,L3MBTL1 block,BAZ2B inh,HP1b chromo inh,JMJD2A Tudor,G9a inh,Sfp PPTase inh
CC(=O)N[C@@H](CCCNC(=N)N)C(=O)N[C@H](CC1CCCCC1)C(=O)N[C@@H]1CCC2SC[C@@H](C(=O)N[C@H](CCCNC(=N)N)C(=O)N[C@H](Cc3ccc(Cl)cc3)C(N)=O)N2C1=O (stereo partly specified),·,·,·,·,·,-2.5%
COc1ccc(NC(=S)N2CCN(c3ncccn3)CC2)c(OC)c1,·,3.0%,44.9%,-11.4%,-34.6%,50.1µM*
COc1ccc(C(=O)Cn2c(Cl)nc3c2c(=O)n(C)c(=O)n3C)cc1,1.1%,1.7%,-2.4%,-14.5%,22.5%[12.7 µM],12.6µM*
COC(=O)Cn1c(=NC(=O)c2ccc3c(c2)OCCO3)sc2ccccc21,·,8.3%,35.3%[57 µM],-6.2%,-8.1%[59 µM],·
Cc1ccc(C)c(NC(=O)C(c2ccccc2)N2Cc3ccccc3C2=O)c1 (stereo unspecified),·,-4.1%,20.3%,-22.1%,-10.4%[59 µM],·
COc1ccc(-c2cn(/N=C/c3ccc(Cl)cc3Cl)c(N)n2)cc1,·,-12.1%,3.0%,-19.3%,35.5µM*,2.1%
CCN(CC)CCN1C(=O)C(=O)/C(=C(/O)c2c(C)[nH]c(C(=O)OC)c2C)C1c1ccc(C)o1 (stereo unspecified),5.6%,?,-2.6%,-9.3%,35.5µM*,-11.8%
CCCCNC(=O)c1cc(-c2cccnc2)nc2ccc(S(=O)(=O)NCCCC)cc12,·,6.5%,26.3%,-1.3%,7.4%[59 µM],·
C=C(C)C(=O)NNc1ccccc1,8.1%,-4.9%,28.4%,-4.9%,11.2µM*,-10.9%
CN1CCN(c2ncc3nc(-c4ccc(Cl)cc4)c(=O)n(C4CC4)c3n2)CC1,·,·,·,·,6.6%[12.7 µM],-11.6%
CCOC(=O)C1CCCN(C(=O)Cc2ccc(OC)c(OC)c2)C1 (stereo unspecified),·,9.3%,13.2%,-23.6%,19.6%[59 µM],13.3%
CC(C)c1cc(Nc2cccc(O)c2)cc(C(C)C)c1O,-5.9%,31.6µM*,·,·,?,22.4µM*
O=C1C2C3C=CC(C4CC34)C2C(=O)N1/N=C/c1ccc(-c2cccc([N+](=O)[O-])c2)o1 (stereo unspecified),-9.7%,?,-5.9%,-34.5%,?,-8.0%
Cc1csc(NC(=O)C2C3C=CC(O3)C2C(=O)O)n1 (stereo unspecified),?,-30.0%,10.5%,25.1µM*,?,?
COc1ccccc1CNC(=O)c1c2c(nc3ccccc13)C(=O)N(C1CCCCC1)C2,·,-0.4%,58.7%,-15.7%,2.6%[59 µM],·
Nc1ccccc1N=Nc1ccccc1N,8.91µM*,3.16µM*,?,2.82µM*,14.1µM*,-1.6%
O=C(Cc1ccc(NC(=O)N2CCCCc3ccccc32)cc1)NCc1ccccc1,·,5.0%,38.1%,-16.7%,-3.2%[59 µM],·
CN1c2ccccc2C(C)(C)[C@]12C=Cc1cc(O)ccc1O2,·,39.8µM*,?,56.2µM*,?,-14.7%
O=C(Cc1ccc(Br)cc1)Nc1ccccc1N1CCCC1,·,?,-3.3%,?,50.1µM*,10.4%
Oc1c(C(c2ccccn2)N2CCCCC2)cc(Cl)c2cccnc12 (stereo unspecified),·,7.94µM*,?,22.4µM*,7.08µM*,4.8%
N#CCC(=O)N1CCN(C(c2ccccc2)c2ccccc2)CC1,·,·,42.8%,0.3%,·,·
COc1ccc(C2CC(=O)N(Cc3cccc(C)c3)c3c2c(C)nn3-c2nc(C)cc(C)n2)c(OC)c1 (stereo unspecified),·,-35.7%,39.0%,-12.6%,-26.5%[59 µM],·
CN(Cc1ccccn1)C(=O)CC1C(=O)NCCN1Cc1ccc(F)cc1Cl (stereo unspecified),·,56.2µM*,13.5%,?,·,-20.8%
COc1ccc2c(c1OC)C(=O)OC2c1ccc(O)cc1 (stereo unspecified),·,·,29.4%,-3.5%,·,·
CNC(=O)/C(C#N)=C\c1ccc(CNS(=O)(=O)c2ccccc2)o1,-7.1%,5.1%,9.2%,-9.7%,18.6%[59 µM],10.9%
SMILES,L3MBTL1 block,BAZ2B inh,HP1b chromo inh,JMJD2A Tudor,G9a inh,Sfp PPTase inh
COc1cccc2ccc(/C=C/c3ccc4c(c3)OCO4)nc12,·,·,12.7%,-12.1%,·,·
COc1ccc(NC(=S)Nc2ccccc2F)c(OC)c1,-5.0%,-2.2%,13.6%,-11.5%,11.4%,-23.0%
CN(Cc1cc(=O)n2ccsc2n1)C1CCCCC1,-5.0%,-31.1%,27.1%,-3.4%,50.1µM*,-5.3%
COc1ccc(NC(=O)N2CC3(CCN(C(=O)c4cc(C(F)(F)F)cc(C(F)(F)F)c4)CC3)C2)cc1,·,·,·,·,-2.6%[12.7 µM],13.3%
CN(CC1CCOCC1)C(=O)CC1C(=O)NCCN1Cc1ccc(Cl)c(F)c1 (stereo unspecified),1.5%,-1.9%,25.3%,-15.7%,50.1µM*,13.2%
CN(C(=O)COC(=O)Cn1c(C(F)(F)F)nc2ccccc21)c1c(N)n(Cc2ccccc2)c(=O)[nH]c1=O,·,-4.0%,17.8%,-1.4%,·,-3.0%
CSCC[C@@H](C(=O)Nc1ccc2c(c1)OCCO2)N1Cc2ccccc2C1=O,·,-33.9%,-8.7%,?,?,2.0%
COc1ccc(N2CCN(CC(=O)Nc3ccccc3SC)CC2)cc1,-14.6%,50.1µM*,?,?,-50.1%[12.7 µM],5.7%
CCc1c(C)sc2nc3c(C(=O)N4CCOCC4)cc(C(=O)c4ccccc4O)cn3c(=O)c12,-16.8%,?,14.4%,?,-43.2%,4.2%
COc1ccccc1CNc1nccn(-c2ccccc2)c1=O,·,-23.1%,-3.5%,?,-36.6%[59 µM],·
COc1ccc(S(=O)(=O)N(CC(=O)NCc2ccco2)C2CCCCC2)cc1OC,-9.9%,-36.4%,11.3%,-35.6%,-29.8%[12.7 µM],50.1µM*
Cc1cccc2sc(NNC(=O)c3cc(=O)c4ccccc4o3)nc12,-6.2%,44.7µM*,-11.8%,?,·,44.7µM*
CCOC(=O)C(Cc1ccc(NC(=O)/C(=C/c2ccc(OC(C)=O)cc2)NC(C)=O)cc1)N1C(=O)c2ccccc2C1=O (stereo unspecified),-1.9%,5.2%,-19.1%,89.1µM*,-36.0%[59 µM],4.4%
CCOc1ccc(N(C(=O)OC(C)(C)C)C(=O)c2ccc(O[Si](C)(C)C(C)(C)C)cc2)c(I)c1,·,·,-5.3%,-22.8%,·,-6.0%
Cc1ccc(CNC(=O)CC(C)S(=O)(=O)c2ccc3c(c2)NC(=O)CS3)o1 (stereo unspecified),·,-24.3%,-12.5%,-8.0%,·,25.1µM*
CCCCc1nc2c(c3c1C[C@H](C)OC3)CN(C(=O)Nc1ccc(OC)cc1)CC2,·,·,·,·,·,3.7%
[O-]/C(=C(\C(=S)NCc1ccccc1)[n+]1ccccc1)c1ccc(Cl)cc1,-16.7%,-36.4%,?,?,22.4µM*,-54.6%
